PubChem BioAssay AID686979 (National Center for Advancing Translational Sciences (NCATS), 2013)
Where “and” joins values, the source holds several entries; their conditions need not be identical. Equal values may be shown once. Hit rate of the full screen: of about 420,000 compounds, about 50,000 (12%) were called active. A call without a number means that no potency is given here. Roughly 26% stayed inconclusive and do not appear here. The call rests on the fitted dose curve; in most records, active means well fitted inhibition curve with a large enough effect; inconclusive means small, poorly fitted or top-dose-only effect; inactive means flat fitted curve, though single readings scatter. Many of the other results were omitted from the sample, so actives are more common in it than they were.

Test: qHTS for Inhibitors of human tyrosyl-DNA phosphodiesterase 1 (TDP1): qHTS in cells in presence of CPT; further: nearly all actives have a fitted effect of over 55% in size
Settings: chicken DT40 Tdp1-/-;hTDP1 cells + 20 nM CPT, ATP luminescence, 48 h; series mostly up to 46.2 µM
Summary of the method: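 Chicken DT40 Tdp1-/- cells complemented with human TDP1, 400 cells/well, exposed to compounds plus 20 nM camptothecin for at least 48 h at 37 C; viability read as ATP content by CellTiter-Glo luminescence.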
Potency means the concentration at half of the fitted maximal effect.

Row | Compound | Potency
1 | Cc1cccc(C)c1NC(=O)NC1=CCCN1C | inactive
2 | COc1cc(/C=N/N=C(\N)c2nonc2N)cc(OC)c1OC | inactive
3 | C=CCc1ccccc1OCC(=O)N/N=C/c1ccccc1OCC | inactive
4 | Cc1ccc(S(=O)(=O)NCC(=O)N2CCOCCOCCOCCOCC2)cc1 | inactive
5 | O=C(Cc1c[nH]c2ccccc12)N/N=C/c1cccc(F)c1 | inactive
6 | CN(C(=O)CN1C(=O)S/C(=C\c2ccccc2F)C1=O)C1CCS(=O)(=O)C1 (configuration not stated) | inactive
7 | CC(C)(C)NC(=O)COC(=O)c1cc(Cl)ccc1[N+](=O)[O-] | inactive
8 | CN1CCN(c2ccncc2S(=O)(=O)N2CCCC2)CC1 | inactive
9 | CCOc1ccc(S(=O)(=O)Nc2ccc(S(=O)(=O)Nc3cc(OC)ccc3OC)cc2)cc1 | inactive
10 | CC(=O)O[C@]1(C(C)=O)CC[C@H]2[C@@H]3C=C(C)C4=CC(=O)CC[C@]4(C)[C@H]3CC[C@@]21C | inactive
11 | O=C1NC(c2cccc(Cl)c2)Nc2ccccc21 (configuration not stated) | 13 µM (active)
12 | CCN(C(=O)CSc1cccc[n+]1[O-])c1ccccc1 | inactive
13 | COc1ccc(C(=O)COC(=O)CN2C(=O)C3CC=CCC3C2=O)c(OC)c1 (configuration not stated) | inactive
14 | Cc1nn(-c2ncccn2)c2c1C(=O)CC(C)(C)C2Br (configuration not stated) | 20.6 µM (active)
15 | CCC(C)N1C(=S)SC(C)(C)C1N(O)C(=O)NC1CCCCC1 (configuration not stated) | inactive
16 | Cc1ccc(Cc2nnc(SCC(=O)Nc3ccccc3C)[nH]c2=O)cc1 | inactive
17 | O=C(COC(=O)c1ccc(F)cc1)NCCCc1ccccc1 | inactive
18 | CCCn1c(SCC(N)=O)nnc1C(C)C | inactive
19 | Cc1nc(S(=O)(=O)c2ccc(Br)cc2)nc2c1CCC2 | inactive
20 | COc1ccc(-c2nnc(SCc3cccnc3)o2)cc1 | inactive
21 | O=S(=O)(c1ccc(Br)c2ccccc12)N1CCOCC1 | inactive

Row | Compound | Potency
22 | Fc1ccc(CNc2nc3ccccc3n3nnnc23)cc1 | inactive
23 | Cc1ccccc1NC(=O)NNC(=O)OC(C)(C)C | inactive
24 | COc1ccc(Cn2c(=S)[nH]c3cc(C(=O)NCCCN4CCOCC4)ccc3c2=O)cc1 | inactive
25 | NC(=O)c1ccsc1NC(=O)COC(=O)COc1ccc(C=O)cc1 | inactive
26 | CC1(C(=O)NCc2ccco2)Cc2c(-c3ccc4c(c3)OCO4)ccnc2O1 (configuration not stated) | 0.82 µM (active)
27 | Cc1cccc(NC(=O)NC2(C)CCS(=O)(=O)C2)c1 (configuration not stated) | inactive
28 | COc1ccccc1CNc1ncncc1-c1cccnc1 | inactive
29 | CN(C)/C=C(/C(=O)c1ccccc1Cl)S(C)(=O)=O | inactive
30 | COc1ccc(OC)c(Nc2nc(-c3ccc(O)c(O)c3)cs2)c1 | 0.82 µM (active)
31 | O=C(Nc1cccc(C(=O)O)c1)/C(=C\c1ccccc1)NC(=O)c1ccc(Br)o1 | inactive
32 | C/C=C/c1ccc(OCC(=O)OCC(=O)Nc2c(C)nn(-c3ccccc3)c2C)c(OC)c1 | inactive
33 | Cc1ccc(Cn2c(SCC(=O)N/N=C/c3ccccc3OCC(=O)O)nc3ccccc32)cc1 | inactive
34 | CCCC12CN3CC(CCC)(CN(C1)C3c1c[nH]c3ccc(OC)cc13)C2=O (configuration not stated) | 18.4 µM (active)
35 | CC(=O)NCCc1ccc(S(=O)(=O)Nc2ccc(C)c(S(=O)(=O)N3CCOCC3)c2)cc1 | inactive
36 | CCCCn1c(N)c(N(CCOC)C(=O)COc2c(C)cccc2C)c(=O)[nH]c1=O | inactive
37 | CN1CCN(S(=O)(=O)c2ccc(Nc3ccc(F)cc3)nc2)CC1 | inactive
38 | COc1cccc(CNS(=O)(=O)c2ccc3c(c2)CC(C)N3C(=O)C2CCC2)c1 (configuration not stated) | 5.8 µM (active) and 7.31 µM (active)
39 | Oc1cccc(/C=N/Nc2ccc(Cl)nn2)c1O | 0.092 µM (active)
40 | O=C(Nc1cccc(NC(=O)c2ccc(Br)cc2)c1)c1ccccc1 | inactive
41 | CS(=O)(=O)N(CC(=O)N1CCc2ccccc2C1)c1ccc(Br)cc1 | inactive
42 | O=C1CCCCC1C(=O)c1ccccc1 (configuration not stated) | inactive

Row | Compound | Potency
43 | O=C(O)c1ccc2c(=O)n3c(nc2c1)/C(=C/c1ccc(Cl)c([N+](=O)[O-])c1)CC3 | inactive
44 | COC(=O)[C@]1(C)CCC[C@@]2(C)C3CC[C@]4(OC(C)=O)C[C@@]3(CCC21)CC4=NO (some centres not stated) | 16.4 µM (active)
45 | CCn1c(SCC(=O)NNC(=O)c2ccc(OC)cc2)nnc1C(C)C | inactive
46 | Cc1cccc(C)c1-n1nnnc1C1(C)CCC(=O)N1CCOc1ccccc1 (configuration not stated) | inactive
47 | CCOC(=O)CC1C(=O)NCCN1c1nc2c(C)cccn2c(=O)c1/C=C1\SC(=S)N(C(C)CC)C1=O (configuration not stated) | 16.4 µM (active)
48 | CCOC(=O)CSC1=C(C#N)C(c2sccc2C)CC(=O)N1 (configuration not stated) | 3.55 µM (active)
49 | COc1ccc(CNC2CCCCC2)cc1 | inactive
50 | CNc1ccc(-c2nc(-c3ccco3)no2)cc1[N+](=O)[O-] | inactive
51 | Cc1ccc(-c2csc(-c3c[nH]c4ccccc34)n2)cc1 | 16.4 µM (active)
52 | O=C(NCc1ccccc1)C1CCCN(S(=O)(=O)c2cccs2)C1 (configuration not stated) | inactive
53 | Cc1ccc(S(=O)(=O)N(Cc2cccc([N+](=O)[O-])c2)C(=O)N2CCN(C)CC2)cc1 | inactive
54 | COC(=O)C1CC2=C(CC(C)(C)CC2=O)N(c2ccccc2)C1=O (configuration not stated) | inactive
55 | O=C(CCc1ccccc1Cl)Nc1ccc(S(=O)(=O)Nc2nccs2)cc1 | inactive
56 | Cc1ccc(-n2nc(C)c(C(=O)O)c2-n2cccc2)cc1 | inactive
57 | CCN(CC)CCN(C(=O)c1ccc(S(=O)(=O)N2CCOCC2)cc1)c1nc2cc3c(cc2s1)OCCO3 | inactive
58 | CN(C)c1ccc(NC(=O)CSc2n[nH]c(-c3ccco3)n2)cc1 | inactive
59 | CCC(CC)c1nnc(NC(=O)C2=COCCO2)s1 | inactive
60 | COc1ccc(NC(=O)CSc2nncc(=O)n2N)cc1OC | inactive
61 | CCC(Oc1ccccc1C)C(=O)Nc1ccc(S(=O)(=O)Nc2cc(C)on2)cc1 (configuration not stated) | inactive
62 | CCCc1[nH]nc2c1C(c1ccc(Br)s1)C(C#N)=C(N)O2 (configuration not stated) | 6.51 µM (active)
